Source: PubChem BioAssay (NCI)
Compounds without any hit were thinned out: in the full panel of roughly 79,000, 15% have a hit. Rule as the data show it: active = growth inhibition above about 70%; inactive = the rest.

Legend:
[1] = NCI Yeast Anticancer Drug Screen. Data for the rad50 strain (AID 155);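 also: 0% = growth of vehicle-only cultures of the same strain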; settings: S. cerevisiae rad50 strain growth inhibition; at 50.0 µM; active compounds read high
Method in brief: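 Genetically altered yeast (DNA repair pathway); compound treatment; growth inhibition vs vehicle ctrl.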

[2] = NCI Yeast Anticancer Drug Screen. Data for the mec2-1 strain (AID 157); settings: S. cerevisiae mec2-1 strain, at 50.0 µM, active compounds read high
Method in brief: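 Cells of the genetically defined mec2-1 yeast strain are incubated with test compound. Inhibition of growth is calculated against vehicle-treated controls.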

[3] = NCI Yeast Anticancer Drug Screen. Data for the sgs1 mgt1 strain (AID 161);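 also: 0% = growth of cultures given vehicle only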; settings: S. cerevisiae sgs1 mgt1 strain, at 50.0 µM, active compounds read high
Method in brief: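 Read-out: growth inhibition vs vehicle controls. Cells: mutant yeast strain deficient in DNA damage repair.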

[4] = NCI Yeast Anticancer Drug Screen. Data for the cln2 rad14 strain (AID 165);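 also: 0% = growth equal to vehicle treated cultures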; settings: S. cerevisiae cln2 rad14 strain, at 50.0 µM, active compounds read high
Method in brief: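 The screen exposed genetically defined yeast (cln2 rad14) to test compounds and scored growth inhibition relative to vehicle-treated controls.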

[5] = NCI Yeast Anticancer Drug Screen. Data for the bub3 strain (AID 167); settings: S. cerevisiae bub3 mutant strain, at 50.0 µM, active compounds read high
Method in brief: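 Yeast carrying a defined mutation is treated with each compound, and growth is compared with that of vehicle-exposed cells to give inhibition.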

[6] = NCI Yeast Anticancer Drug Screen. Data for the mlh1 rad18 strain (AID 175); settings: S. cerevisiae mlh1 rad18 strain growth inhibition; at 50.0 µM; active compounds read high
Method in brief: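 Compound-treated yeast growth, normalised to vehicle controls. Strain bears defined DNA repair mutations.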

Measured: growth inhibition

Cc1[nH]c(=O)[nH]c(=O)c1/C=C/C(=O)NC(CO)CS(=O)CS(C)=O (stereo unspecified)
inactive: [1] 3.85% | [2] -11.2% | [3] 9.75% | [4] 13.1% | [5] 5.6% | [6] -10.4%

CC1N=C(SCc2ccc(Cl)cc2)N2C(C)N=C(SCc3ccc(Cl)cc3)N12 (stereo unspecified)
inactive: [1] -12.7% | [2] -40% | [3] 5.8% | [4] 2.7% | [5] 5.6% | [6] -6.95%

OCC1(c2ccccc2)CCNCC1
inactive: [1] -8.7% | [2] -4.9% | [3] -2.1% | [4] -0.7% | [5] -9.7% | [6] 26.6%

CC/C(CC(C)CC)=N\O (stereo unspecified)
inactive: [1] -17.4% | [2] -18.2% | [3] -23.4% | [4] 12.5% | [5] -4.55% | [6] -5.75%

S=C(NCN1CCNCC1)C(=S)NCN1CCNCC1
inactive: [1] -14.2% | [2] -9.55% | [3] -6.1% | [4] -12.1% | [5] -4.05% | [6] -9.6%

COC(CC1(OC)OC(=O)C=C1N)OC (stereo unspecified)
inactive: [1] -7.05% | [2] 20.1% | [3] -12.7% | [4] -28.3% | [5] 16.8% | [6] -3.05%

O=c1c2ccccc2n2c(-c3ccc(O)cc3)nnc2n1-c1ccccc1
inactive: [1] -30.3% | [2] -17.1% | [3] 4.4% | [4] 7.75% | [5] 1.5% | [6] -14.8%

CCOC(=O)/C(O)=C(\C#N)c1cc(C)ccc1C
inactive: [1] -7.5% | [2] -14.6% | [3] -2.7% | [4] 0.45% | [5] -0.45% | [6] 10.8%

COCNC(=O)NCC(F)(F)C(F)(F)C(F)(F)C(F)(F)C(F)(F)C(F)(F)C(F)(F)F
inactive: [1] -9.9% | [2] 7.6% | [3] -1.2% | [4] 15.9% | [5] -5.7% | [6] 28.5%

O=C(c1ccccc1)C(Br)C(Br)c1ccc([N+](=O)[O-])cc1 (stereo unspecified)
inactive: [1] 14.7% | [2] 39.9% | [3] 31.4% | [4] 24.2% | [5] -1.9% | [6] 21.6%

COC(=O)c1cc(C(=O)OC)c(CC(=O)C(=O)Nc2c(C(C)C)cccc2C(C)C)nc1CC(=O)C(=O)Nc1c(C(C)C)cccc1C(C)C
inactive: [1] -18.8% | [2] -22.9% | [3] -11.7% | [4] 1.75% | [5] -13.1% | [6] -6.85%

Fc1ccc(Oc2nc3ccccc3nc2-c2ccccc2)cc1
inactive: [1] -3.35% | [2] 4.5% | [3] -2.15% | [4] 5.55% | [5] -9.4% | [6] 25.7%

COc1ccc(CCN2C(CC(=O)c3ccccc3)CCCC2CC(=O)c2ccccc2)cc1 (stereo unspecified)
inactive: [1] -29.6% | [2] -29.1% | [3] -23.8% | [4] -0.8% | [5] -17.5% | [6] -18.7%

COc1cc2c(cc1OC)C(CC(=O)NN=C(C)C)NCC2 (stereo unspecified)
inactive: [1] -20.6% | [2] -19.6% | [3] -10.2% | [4] 3.1% | [5] -16.8% | [6] -34.2%

C#CC(CCC)NC(C)(C)C (stereo unspecified)
inactive: [1] 31.7% | [2] -13.9% | [3] 7.35% | [4] -10.8% | [5] 1.95% | [6] 21.3%

NC(Cc1cccc(F)c1)C(=O)O (stereo unspecified)
inactive: [1] -1.3% | [2] -30.1% | [3] 6.7% | [4] -12.4% | [5] -9.1% | [6] 10%

Cc1cccc2c1Oc1ccccc1C2N1C(=O)/C(=C/c2ccc(Cl)c(Cl)c2)SC1=S (stereo unspecified)
inactive: [1] -3.8% | [2] -10.2% | [3] 6.75% | [4] 33.8% | [5] -17.8% | [6] 0.4%

CCC(=O)N(C)C1(C#N)CCCCC1
inactive: [1] 29.4% | [2] -42.9% | [3] 13% | [4] 0.1% | [5] 4.85% | [6] 24.2%

O=S(=O)(c1ccccc1)C1CCCCC1I (stereo unspecified)
inactive: [1] 45.9% | [2] 3.5% | [3] 21.4% | [4] -30.5% | [5] 23.7% | [6] 18.8%

O=C(CN1CCN(c2ccccc2)CC1)n1nnc2ccccc21
inactive: [1] -9.4% | [2] -3.9% | [3] -3.6% | [4] -13.8% | [5] -31.5% | [6] -6%

O=C1O/C(=C(\Br)c2cccc3ccccc23)c2ccccc21
inactive: [1] -18.1% | [2] -30.4% | [3] -34% | [4] 11.2% | [5] -27.6% | [6] -18.3%
